About 83,000 compounds went through this panel and 20% of them were active in at least one assay; those are over-represented in the sample as a whole.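 96-well plates, one dose, 48 hours. Percent growth reported; active if below 10.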 A number with no mark means an inactive call. Activity calls are given as the source filed them.
What follows are compounds tested on SNB-19 CNS (assay: NCI-60 one-dose screen, 48 h (100 = growth as untreated, 0 = no growth, -100 = all killed)). Conditions: 10 µM unless noted.
With `COC(=O)[C@]12CCC(C)(C)C[C@H]1C1=CC[C@@H]3[C@@]4(C)C/C(=C/c5cccnc5)C(=O)C(C)(C)[C@@H]4CC[C@@]3(C)[C@]1(C)CC2` the growth was -23.1% [100 µM] (active).
`CC(C)[C@H]1COC(=O)N1[C@@H]1C(=O)N([C@@H](CCC(=O)N2CCN(C3CCCC3)CC2)C(=O)N[C@@H]2CCCc3ccccc32)[C@@H]1/C=C/c1cccc(Cl)c1` was tested, and the growth was 56.6%.
`CCN=Cc1c(O)c(O)c(C(C)C)c2cc(C)c(-c3c(C)cc4c(C(C)C)c(O)c(O)c(C=NCC)c4c3O)c(O)c12` showed a growth of 27.3%.
`O=c1cc(-c2ccccc2)oc2c(O)c(O)ccc12` showed a growth of 58%.
In the case of `COc1ccc(C2NC(=O)C(C#N)c3c2sc2c(F)cccc32)cc1` (stereo not given), the growth is reported as 42.7%.
Compound `COc1cc(-c2nc(SCCC(C)C)nc(Nc3ccccc3)c2C#N)cc(OC)c1OC` has a growth of 99.4%.
For `O=C(N/N=C\c1cc(Cl)ccc1O)N/N=C/c1cc(Cl)ccc1O`, the growth was 58.2%.
`Cc1ccc(S(=O)(=O)Oc2ccc([N+](=O)[O-])cc2[N+](=O)[O-])cc1` gave a growth of 110%.
Compound `COCCCNc1nc(NC(=O)c2cc(OC)cc(OC)c2)cc(-c2cccnc2)n1` has a growth of 98.3%.
With `CC1(C)CC[C@]2(C(=O)O)CC[C@]3(C)C(=CC[C@@H]4[C@@]5(C)C/C(=C/c6ccco6)C(=O)C(C)(C)[C@@H]5CC[C@]43C)[C@@H]2C1` the growth was -9.61% [100 µM] (active).
In the case of `O=C(N=c1n(-c2ccccc2)nc2n1CCN2C1=NCCN1)c1ccc(Cl)cc1`, the growth is reported as 91.9%.

What follows are compounds tested on U251 CNS in the same assay as above. Conditions: 10 µM unless noted.
With `CC1=CCc2ccccc21` the growth was 103%.
`O=C1Nc2ccccc2/C1=C/C(=O)c1ccc(N2CCCCC2)cc1` was tested, and the growth was 52.7%.
Compound `COc1ccc2nc3c(cc2c1)C(=O)CC(c1ccccc1)C3` (stereo not given) has a growth of 45%.
With `Oc1ccc(N=Nc2nccs2)c(O)c1` the growth was 41.1%.
In the case of `Cc1cc(-c2ccc(N=Nc3c(S(=O)(=O)O)cc4cc(S(=O)(=O)O)cc(N)c4c3O)c(C)c2)ccc1N=Nc1cc(S(=O)(=O)O)c2ccccc2c1O`, the growth is reported as 99.5%.
With `C#CCNC(=O)CC[C@]1(C)[C@H]2CC[C@@H]3[C@@H]([C@@](C)(O)CCC=C(C)C)CC[C@@]3(C)[C@]2(C)CC[C@H]1C(=C)C` the growth was -71.4% [100 µM] (active).
`CC(=O)Nc1ccc2nc3ccc(NC(C)=O)cc3[n+](-c3ccccc3)c2c1` showed a growth of 109%.
`CCN(CC)CCCCCCNc1cccc2cc(Br)cnc12` showed a growth of 81.2%.
`COc1ccc(NC(=S)NNc2ccc(-c3ccc(OC)c(OC)c3)nn2)cc1` was tested, and the growth was 76.6%.
For `O=[N+]([O-])c1cc([N+](=O)[O-])c(NN=C(c2ccc(O)cc2)c2ccc(O)cc2)cc1Cl`, the growth was -99.9% (active).
`CC(C)C1=NOC(=O)C1=Cc1cn(-c2ccccc2)nc1-c1cccc([N+](=O)[O-])c1` showed a growth of 66.7%.
`C=C(C)[C@@H]1CC[C@]2(C(=O)NCCNCCNCCN)CC[C@]3(C)[C@H](CC[C@@H]4[C@@]5(C)CC[C@H](O)C(C)(C)[C@@H]5CC[C@]43C)[C@@H]12` was tested, and the growth was -71.6% [100 µM] (active).
With `O=C1COCCN1c1ccc(Nc2nc(Cl)nc(N3CCOCC3)n2)cc1` the growth was 101%.
With `Cn1cc(-c2noc(-c3cn(C)c4ncc(F)cc34)n2)c2cc(Br)ccc21` the growth was 29.4%.
With `CC1(C)NCCC[C@]2(C)[C@H]3C=CC4=C5C[C@](C)(CO)CC[C@]5(C)CC[C@@]4(C)[C@]3(C)CC[C@@H]12` the growth was -59.7% [100 µM] (active).
Work on `CCCC(NC(=O)OCc1ccccc1)C(=O)O` (stereo not given) yielded a growth of 104%.
`CC(C)C1=NOC(=O)C1=Cc1cn(-c2ccccc2)nc1-c1ccc(Cl)cc1` gave a growth of 71.1%.
Compound `COc1cc(OC)cc(C(=O)Nc2cc(-c3cccnc3)nc(NCCCN3CCOCC3)n2)c1` has a growth of 90.6%.
Compound `Brc1ccc2c(c1)CN(C1CCCCC1)CO2` has a growth of 108%.
With `CC/C=C(\C)C(CCC)(CN=O)C(=O)OCC` (stereo not given) the growth was 99.3%.
`O=C(Nc1ccc(F)cc1)c1ccccc1` was tested, and the growth was 102%.
`O=C(O)c1cccc(CN2CCN(c3cc4c(cc3F)c(=O)c(C(=O)O)cn4C3CC3)CC2)c1O` showed a growth of 96.2%.
`COC(=O)c1c(C)[nH]c(/C=C2\N=C(c3ccc[nH]3)C=C2OC)c1C` was tested, and the growth was -27.9% (active).
Work on `C=CCCC1(C)NC(=O)NC1=O` (stereo not given) yielded a growth of 103%.

From PubChem BioAssay (NCI)
